# Results taken from PubChem BioAssay (Tox21).
# A number with no mark means an inactive call. Records with an inconclusive call do not appear. Where a call stands in place of a potency, no number is given. Active and inactive are the calls of the source. Unless noted, calls come from the whole dose curve; as a rule, active = well fitted curve in the direction sought with a large enough effect in the repeat runs; inconclusive = weak or mixed curves; inactive = no such curve, though single readings can be large; an effect the other way counts as inactive or inconclusive.
# How the values were obtained:
# [1] = qHTS assay to identify small molecule agonists of the hypoxia (HIF-1) signaling pathway - cell viability counter screen (AID 1224844; calls by dose curve; note: nearly all actives have a fitted effect of over 50% in size)
# How it was run: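 Cytotoxicity was measured in parallel with the HRE-driven beta-lactamase readout: after 17 hrs of compound exposure at 37C, HRE-bla ME-180 cells received CellTiter-Glo and luminescence was recorded 30 min later.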
# [2] = qHTS assay to identify small molecule agonists of H2AX (AID 1224845; active = well fitted activation curve with a large enough effect in the signal ratio in the repeat runs, not every such curve was filed as active; the % refers to the signal ratio; note: potency is the fitted concentration of half-maximal effect)
# How it was run: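 Wild-type CHO-K1 cells plated overnight, then exposed 3 hr at 37C to compounds at 15 concentrations (0.76% DMSO). Lysed, then HTRF anti-pH2AX(S139)-cryptate/anti-H2AX-d2 detection after 24 hr at room temperature; emissions 665 and 620 nm.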
# [3] = qHTS assay to identify small molecule agonists of the hypoxia (HIF-1) signaling pathway (AID 1224846; active = well fitted activation curve with a large enough effect in the signal ratio in the repeat runs, not every such curve was filed as active; the % refers to the signal ratio)
# How it was run: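 Compounds from the Tox21 10K library, dissolved in DMSO, are tested for induction of a hypoxia response element–controlled beta-lactamase reporter in ME-180 cells. Exposure lasts 17 hrs at 37C after a 5 hr settling period, followed by CCF4-AM FRET substrate.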
# [4] = qHTS assay to identify small molecule agonists of H2AX - cell viability counter screen (AID 1224847; calls by dose curve; note: nearly all actives have a fitted effect of over 30% in size; note: potency is the fitted concentration of half-maximal effect)
# How it was run: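 Quantitative HTS viability measurement: CHO-K1 wild-type cells in serum (10% FBS) medium, short 3 hr drug exposure at 37C with 0.76% DMSO, CellTiter-Glo luminescent detection.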
# [5] = qHTS assay to identify small molecule antagonists of the estrogen related receptor (ERR) signaling pathway from Tox21 library (AID 1224848); note: nearly all actives have a fitted effect of over 50% in size; note: potency is the fitted concentration of half-maximal effect
# How it was run: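 First, 2,000 ERR cells per well were plated and held 6 h at 37 C/5% CO2. Next, compounds in DMSO were pinned in and left 18 h at 37 C. Finally, ONE-Glo was added and luminescence read after 30 min at room temperature.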
# [6] = qHTS assay to identify small molecule agonists of the estrogen related receptor (ERR) signaling pathway from Tox21 library (AID 1224849; calls by dose curve; note: nearly all actives have a fitted effect of over 15% in size); details: ERR reporter cell line, ONE-Glo luciferase, 18 h; at 92.4 µM (top of the series) unless noted
# How it was run: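 Cells carrying the ERR reporter were plated and allowed to settle for 6 h, exposed to library compounds for 18 h at 37 C, then lysed with ONE-Glo and luminescence measured.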
# [7] = qHTS RealTime-Glo MT Cell Viability Assay in HepG2 cells - 24 hour (AID 1224867); note: nearly all actives have a fitted effect of over 50% in size
# How it was run: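 Luminescence read-out: viable HepG2 cells reduce a prosubstrate to a NanoLuc substrate, giving a signal proportional to live cell number. Reads taken at 0, 8, 16, 24, 32 and 40 h of compound exposure at 37 C.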
# [8] = qHTS RealTime-Glo MT Cell Viability Assay in HEK293 cells - 32 hour (AID 1224868); note: nearly all actives have a fitted effect of over 50% in size; note: potency is the fitted concentration of half-maximal effect
# How it was run: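 Nonlytic real-time viability readout: viable cells convert prosubstrate to NanoLuc substrate, giving luminescence proportional to live cell number. HEK293, 600 cells/well, compound added after 5 h, continuous culture at 37 C.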
# [9] = A CellTox Green Cytotoxicity Assay to monitor cytotoxicity in HEK293 cells - 0 hour (AID 1224869); note: nearly all actives have a fitted effect of over 50% in size
# How it was run: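 Cells (HEK293, 600/well) and dye reagent are dispensed together. After 5 h at 37 C, 23 nL compound is pinned in. Plates stay at 37 C for 40 h with fluorescence read at 0h, 8h, 16h, 24h, 32h and 40h.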
# [10] = qHTS RealTime-Glo MT Cell Viability Assay in HepG2 cells - 40 hour (AID 1224870); note: nearly all actives have a fitted effect of over 50% in size
# How it was run: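 HepG2 cells mixed with RealTime-Glo MT reagents (NanoLuc plus cell-permeant prosubstrate) were seeded at 600 cells/well, incubated 5 h at 37 C/5% CO2, then pinned with compounds in DMSO; nonlytic luminescence tracked viability during 40 h treatment.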
SMILES,Potency [1],Potency [2],outcome [3],Potency [4],Potency [5],"activity change, positive = activation [6]",Potency [7],Potency [8],Potency [9],Potency [10]
Cc1ccccc1CCl,inactive,inactive,inactive,inactive,inactive,7.48%,inactive,inactive,inactive,
CC(=O)C(C)(C)C,inactive,inactive,inactive,inactive,inactive,-0.0388%,inactive,inactive,inactive,
Clc1cccc(SC2CCNCC2)n1,inactive,inactive,inactive,inactive,inactive,0.887% [at 42.5 µM],inactive,inactive,inactive,inactive
ClC=C(Cl)Cl,inactive,inactive,inactive,inactive,inactive,-0.0629%,inactive,inactive,inactive,inactive
CCc1ccc(C(=O)NN(C(=O)c2cc(C)cc(C)c2)C(C)(C)C)cc1,inactive,inactive,inactive,inactive,30.6 µM (active),-56.4%,inactive,inactive,inactive,inactive
O=Cc1ccc(Cl)cc1Cl,inactive,inactive,inactive,inactive,inactive,-10.7%,inactive,inactive,inactive,inactive
Clc1ccc(C2(Cn3cncn3)CC(Br)CO2)c(Cl)c1 (stereo unspecified),inactive,inactive,inactive,112 µM (active),15.3 µM (active),-55.5%,inactive,27.4 µM (active),inactive,
O=[Se]=O,inactive,inactive,inactive,inactive,30.4 µM (active),-51.4% [at 42.5 µM],inactive,17.3 µM (active),inactive,
CC(Cl)C(C)Cl (stereo unspecified),inactive,inactive,inactive,inactive,inactive,0.315%,inactive,inactive,inactive,inactive
COC(=O)C(C)N(C(=O)Cc1ccccc1)c1c(C)cccc1C (stereo unspecified),inactive,inactive,inactive,inactive,30.6 µM (active),-38.3%,inactive,,inactive,
CC(=O)[C@H]1CC[C@H]2[C@@H]3CC[C@H]4C[C@](C)(O)CC[C@]4(C)[C@H]3CC[C@]12C,inactive,inactive,inactive,inactive,inactive,9.6% [at 42.5 µM],inactive,inactive,inactive,inactive
CC/C(=N\OC/C=C/Cl)C1=C(O)CC(C2CCOCC2)CC1=O (stereo unspecified),inactive,inactive,inactive,inactive,inactive,0.742%,inactive,inactive,inactive,inactive
ClCc1cccc(Cl)c1,inactive,inactive,inactive,inactive,inactive,-9.7% [at 42.5 µM],,inactive,inactive,inactive
CC(=O)NC1CCSC1=O (stereo unspecified),inactive,inactive,inactive,inactive,inactive,1.16% [at 42.5 µM],inactive,inactive,inactive,inactive
Sc1ccccc1Cl,inactive,inactive,inactive,inactive,inactive,1.99% [at 42.5 µM],inactive,inactive,inactive,inactive
Clc1cc(C(Cl)(Cl)Cl)cnc1Cl,inactive,89.8 µM (active),inactive,inactive,inactive,0.0985%,inactive,34.7 µM (active),inactive,
CCCCCCCCCCOC(=O)c1ccccc1C(=O)OCCCCCCCCCC,inactive,inactive,inactive,inactive,inactive,1.79%,inactive,inactive,inactive,inactive
N#Cc1ccc(Cl)cc1,inactive,inactive,inactive,inactive,inactive,0.802%,inactive,inactive,inactive,inactive
C[C@H]1CNCCc2ccc(Cl)cc21,inactive,inactive,inactive,inactive,inactive,-0.2% [at 42.5 µM],inactive,inactive,inactive,inactive
O=C1CN=C(c2ccccc2)c2cc(Cl)ccc2N1CC1CC1,inactive,inactive,inactive,94.2 µM (active),51 µM (active),-41.3%,inactive,,inactive,inactive
c1ccc(C2CC2)c(OCC2=NCCN2)c1,inactive,inactive,inactive,inactive,inactive,4.99% [at 42.5 µM],inactive,inactive,inactive,inactive
